Assay [1] has as its target Gonadotropin-releasing hormone receptor (Homo sapiens) (UniProt P30968). As to the kind of experiment: Human gonadotropin-releasing hormone receptor (GnRHR) small molecule agonists, calcium flux assay in GnRHR-HEK293 cells (AID 1920063). Further: nearly all actives have a fitted effect of over 35% in size. The essentials: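 Cells: HEK293 stably expressing human GnRHR. Steps: overnight (18 h) culture, 1 h calcium dye loading at 37 C, compound addition, kinetic fluorescence read at 480/540 nm. Each compound tested at 15 concentrations in triplicate.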

For assay [2], the target named is KiSS-1 receptor (Homo sapiens) (UniProt Q969F8). In words: Human kisspeptin (KISS1R) small molecule agonists, calcium flux assay in KISS1R-HEK293 cells (AID 1920064; active means well fitted activation curve with a large enough effect in the repeat runs). The essentials:
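Cells plated and incubated 18 h; dye added, 1 h at 37 C; compounds in DMSO pinned in; signal read at 480/540 nm every second for 3 min. Each compound tested at 15 concentrations in triplicate.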
A general note: A change in cytosolic calcium serves as a functional read-out for many receptors and channels.

Assay [3] is described as follows: G protein-coupled receptor (GPCR) small molecule agonists, calcium flux assay: HEK293 wild type cell line counter screen (AID 1920065). The essentials: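 Counter-screen of the Tox21 10K library for non-specific calcium release: dye-loaded cells received compounds in DMSO and were monitored by kinetic fluorescence (480/540 nm, 3 min). Fifteen concentrations, run in triplicate.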

A short description of assay [4]: p53 small molecule agonists, cell-based qHTS assay with rat liver microsomes (AID 1963578). The essentials:
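Cells carrying a p53 response element–beta-lactamase reporter were plated and rested 5 h, then dosed with compound in DMSO plus rat liver microsomes and NADPH, each at 0.5 mg/mL final. After 16 h at 37 C, LiveBLAzer substrate was added for 2 h.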
A general note: In qHTS, concentration-response curves come from the screen itself.

Assay [5] in a line: p53 small molecule agonists, cell-based qHTS assay with human liver microsomes: qHTS cell viability counter screen (AID 1963579). Further: nearly all actives have a fitted effect of over 45% in size. The method in brief: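 Cytotoxicity counter screen: p53RE-bla, 4,000 cells/well; 5 h settle, 37 C/5% CO2; cpd + HLM 0.5 mg/mL + NADPH 0.5 mg/mL (final); 16 h, 37 C; CellTiter-Glo, 30 min RT, luminescence.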
Assay [6] can be described thus: p53 small molecule agonists, cell-based qHTS assay with rat liver microsomes: qHTS cell viability counter screen (AID 1963580). Further: nearly all actives have a fitted effect of over 45% in size. The method in brief: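 p53RE-bla HCT-116 cells (4,000/well) rested 5 h at 37 C, then given Tox21 compounds in DMSO with rat liver microsomes (0.5 mg/mL final) plus NADPH (0.5 mg/mL final) for 16 h at 37 C. Viability read by CellTiter-Glo luminescence after 30 min at room temperature.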

Assay [7] in a line: p53 small molecule agonists, cell-based qHTS assay (AID 1963582; active means well fitted activation curve with a large enough effect in the signal ratio in the repeat runs, not every such curve was filed as active; the % refers to the signal ratio). The method in brief: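 Quantitative HTS in p53RE-bla cells: after a 5 h settling period, compounds delivered in DMSO were left on cells for 16 h at 37 C, and reporter induction was measured as fluorescence following 2 h substrate loading.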
Assay [8] addresses 5-hydroxytryptamine receptor 2A (Homo sapiens) (UniProt P28223). As to the kind of experiment: 5-hydroxytryptamine receptor 2A (HTR2A) small molecule antagonists, cell-based qHTS assay (AID 1963586). Further: nearly all actives have a fitted effect of over 45% in size. Further: potency means the concentration at half of the fitted maximal effect. The essentials: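 Antagonist-mode intracellular calcium assay: DOI (4 nM) added after 5 min compound pre-incubation at room temperature to dye-loaded HTR2A-CHO cells. Fluorescence followed for 3 min, sampled every second.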

Assay [9] shares this target. As to the kind of experiment: 5-hydroxytryptamine receptor 2A (HTR2A) small molecule agonists, cell-based qHTS assay (AID 1963587). Further: nearly all actives have a fitted effect of over 30% in size. The essentials:
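HTR2A-CHO cells, plated 18 h at 37 C/5% CO2, dye-loaded 1 h at 37 C; compounds in DMSO added by pin tool (agonist mode). Intracellular calcium flux read as kinetic fluorescence on FDSS over 2 min at 1 s intervals.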

Assay [10] has as its target Muscarinic acetylcholine receptor M1 (Homo sapiens) (UniProt P11229). As to the kind of experiment: Cholinergic receptor muscarinic 1 (CHRM1) small molecule antagonists, cell-based qHTS assay (AID 1963588). Further: nearly all actives have a fitted effect of over 40% in size. The essentials:
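CHRM1-CHO calcium-flux assay, antagonist mode. Cells were seeded 18 h, dye-loaded 1 h at 37 C and given compound for 5 min at RT, then acetylcholine was added at 50nM. FDSS fluorescence was read 3 min; 15 concentrations, three runs.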

Assay [11] shares this target. As to the kind of experiment: Cholinergic receptor muscarinic 1 (CHRM1) small molecule agonists, cell-based qHTS assay (AID 1963589). Further: nearly all actives have a fitted effect of over 35% in size. The essentials: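 Agonist-mode qHTS in CHO cells stably carrying human muscarinic M1. Intracellular calcium is tracked by fluorescence every second after compound transfer; each compound runs at 15 concentrations in three independent runs.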

Assay [12] in a line: cAMP Responsive Elements (CRE) small molecule agonists, cell-based qHTS assay (AID 1963590). The essentials:
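Agonist mode qHTS in CRE-bla HEK 293T cells: compounds dosed from DMSO for 3 h at 37 C/5% CO2, followed by LiveBLAzer B/G FRET substrate for 2 h at room temperature.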

A short description of assay [13]: cAMP Responsive Elements (CRE) small molecule antagonists, cell-based qHTS assay (AID 1963591; active means well fitted inhibition curve with a large enough effect in the signal ratio in the repeat runs, not every such curve was filed as active; the % refers to the signal ratio). The method in brief:
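Antagonist mode: test compounds are co-incubated with the adenylyl cyclase activator NKH477 (0.25 uM final) on CRE-bla HEK293T cells for 3 h at 37 °C, followed by LiveBLAzer substrate loading.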

The target in assay [14] is Beta-2 adrenergic receptor (Homo sapiens) (UniProt P07550). As to the kind of experiment: Adrenergic beta2 receptor (ADRB2) small molecule antagonists, cell-based qHTS assay (AID 1963592). Further: series mostly up to about 92 µM; nearly all actives have a fitted effect of over 50% in size. The method in brief: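 Cells (CHO, stable ADRB2 overexpression) incubated 18-20hr at 37C; compounds added from DMSO; agonist mix (1nM isoproterenol, 100uM IBMX, 25uM Ro-20-1724) added; 0.5hr RT; d2-cAMP and anti-cAMP-cryptate added; 1hr RT; 665/615 nm read.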
Beta-2 adrenergic receptor (Homo sapiens), sequence (P07550 whole entry, looked up): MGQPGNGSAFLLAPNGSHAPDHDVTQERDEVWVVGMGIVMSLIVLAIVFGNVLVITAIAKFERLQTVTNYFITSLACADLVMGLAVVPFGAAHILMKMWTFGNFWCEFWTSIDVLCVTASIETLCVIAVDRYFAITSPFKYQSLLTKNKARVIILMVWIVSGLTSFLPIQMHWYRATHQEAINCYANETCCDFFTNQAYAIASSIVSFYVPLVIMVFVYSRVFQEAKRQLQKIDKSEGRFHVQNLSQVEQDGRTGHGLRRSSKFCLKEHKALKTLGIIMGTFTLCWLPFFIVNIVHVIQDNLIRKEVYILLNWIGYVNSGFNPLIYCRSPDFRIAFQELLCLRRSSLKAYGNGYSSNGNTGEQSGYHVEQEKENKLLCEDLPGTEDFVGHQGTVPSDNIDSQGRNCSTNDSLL

Assay [15] has the same target. In words: Adrenergic beta2 receptor (ADRB2) small molecule agonists, cell-based qHTS assay (AID 1963593).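 Further: CHO cells stably overexpressing human ADRB2.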 The essentials:
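CHO cells stably over-expressing ADRB2 were plated overnight at 37C, then dosed with compounds plus a stimulation mix containing 100uM IBMX and 25uM Ro-20-1724 for 0.5hr at room temperature. cAMP was measured by HTRF competition, 1hr.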

Assay [16] addresses D(2) dopamine receptor (Homo sapiens) (UniProt P14416). As to the kind of experiment: Dopamine D2 receptor (DRD2) small molecule antagonists, cell-based qHTS assay (AID 1963595; active means well fitted inhibition curve with a large enough effect in the signal ratio in the repeat runs, with a control signal flat; the % refers to the signal ratio). The essentials:
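Stable D2 receptor HEK293 line, 24 h after seeding. Compound preincubated 10 min, then quinpirole (12 nM) with forskolin analogue NKH477 (200 nM), 30 min, room temperature. Detection by time-resolved FRET of cAMP.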

Assay [17] in a line: p53 small molecule agonists, cell-based qHTS assay with human liver microsomes (AID 1963577). The method in brief: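 Fluorescence of the beta-lactamase reporter in p53RE-bla cells, detected with LiveBLAzer substrate (2 h, room temperature, dark), served as the read-out after 16 h compound exposure at 37 C with human liver microsomes and NADPH, each 0.5 mg/mL final.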
The nature of assay [18]: p53 small molecule agonists, cell-based qHTS assay: qHTS cell viability counter screen (AID 1963581). Further: nearly all actives have a fitted effect of over 45% in size. The method in brief:
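Cells: HCT-116 with p53 response element-driven beta-lactamase. Treatment: 16 h, 37 C, compounds in DMSO. Read: CellTiter-Glo luminescence after 30 min RT.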

Assay [19] concerns the target D(2) dopamine receptor (Homo sapiens) (UniProt P14416). As to the kind of experiment: Dopamine D2 receptor (DRD2) small molecule agonists, cell-based qHTS assay (AID 1963594). Further: nearly all actives have a fitted effect of over 35% in size. The essentials:
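HEK293 cells stably expressing DRD2 were cultured 24 h at 37 C, then given Ro20-1724 (0.1 mM final) and compounds for 10 min at room temperature. NKH477 (200nM) was then added for 30 min. cAMP was read by HTRF.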

Several values for one entry are separate records, joined by “and”; a condition that tells them apart may be missing. Equal entries are not always repeated. Records with an inconclusive call do not appear. Some compounds were tested as several samples or in several runs, with calls that do not always agree. Activity calls are given as the source filed them. Unless noted, the call rests on the fitted dose curve.

5-hydroxytryptamine receptor 2A (Homo sapiens), sequence (P28223 whole entry, looked up): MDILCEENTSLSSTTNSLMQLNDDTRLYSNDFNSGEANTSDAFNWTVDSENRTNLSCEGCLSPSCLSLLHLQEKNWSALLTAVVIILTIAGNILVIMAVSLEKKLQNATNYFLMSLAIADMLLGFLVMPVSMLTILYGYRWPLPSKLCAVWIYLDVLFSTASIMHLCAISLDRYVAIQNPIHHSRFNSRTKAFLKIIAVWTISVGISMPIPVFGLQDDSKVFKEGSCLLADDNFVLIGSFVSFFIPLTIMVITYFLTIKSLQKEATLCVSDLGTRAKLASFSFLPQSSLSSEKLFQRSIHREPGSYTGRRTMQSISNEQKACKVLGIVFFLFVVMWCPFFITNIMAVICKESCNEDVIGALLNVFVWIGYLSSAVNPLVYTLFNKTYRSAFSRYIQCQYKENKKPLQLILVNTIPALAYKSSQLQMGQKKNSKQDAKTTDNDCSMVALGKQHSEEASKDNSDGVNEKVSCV
Muscarinic acetylcholine receptor M1 (Homo sapiens), sequence (P11229 whole entry, looked up): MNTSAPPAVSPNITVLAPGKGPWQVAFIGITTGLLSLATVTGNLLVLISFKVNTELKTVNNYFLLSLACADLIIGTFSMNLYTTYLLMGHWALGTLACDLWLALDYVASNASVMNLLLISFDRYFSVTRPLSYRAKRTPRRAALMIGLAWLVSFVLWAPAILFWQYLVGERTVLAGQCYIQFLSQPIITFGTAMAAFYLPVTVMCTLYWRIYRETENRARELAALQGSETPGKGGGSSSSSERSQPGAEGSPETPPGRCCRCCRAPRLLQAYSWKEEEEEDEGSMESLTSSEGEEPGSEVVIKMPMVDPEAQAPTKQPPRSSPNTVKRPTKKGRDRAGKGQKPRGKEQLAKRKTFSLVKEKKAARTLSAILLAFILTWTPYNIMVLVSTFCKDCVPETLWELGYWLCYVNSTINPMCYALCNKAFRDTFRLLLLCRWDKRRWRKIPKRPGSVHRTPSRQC
Gonadotropin-releasing hormone receptor (Homo sapiens), sequence (P30968 whole entry, looked up): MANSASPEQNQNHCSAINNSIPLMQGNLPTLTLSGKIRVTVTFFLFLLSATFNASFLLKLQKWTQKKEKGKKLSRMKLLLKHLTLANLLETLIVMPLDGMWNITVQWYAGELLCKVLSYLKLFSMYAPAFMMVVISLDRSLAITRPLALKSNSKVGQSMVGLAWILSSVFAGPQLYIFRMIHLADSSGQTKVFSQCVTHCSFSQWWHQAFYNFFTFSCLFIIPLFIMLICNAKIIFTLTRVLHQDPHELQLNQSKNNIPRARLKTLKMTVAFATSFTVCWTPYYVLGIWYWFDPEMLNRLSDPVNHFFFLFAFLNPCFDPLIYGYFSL
KiSS-1 receptor (Homo sapiens), sequence (Q969F8 whole entry, looked up): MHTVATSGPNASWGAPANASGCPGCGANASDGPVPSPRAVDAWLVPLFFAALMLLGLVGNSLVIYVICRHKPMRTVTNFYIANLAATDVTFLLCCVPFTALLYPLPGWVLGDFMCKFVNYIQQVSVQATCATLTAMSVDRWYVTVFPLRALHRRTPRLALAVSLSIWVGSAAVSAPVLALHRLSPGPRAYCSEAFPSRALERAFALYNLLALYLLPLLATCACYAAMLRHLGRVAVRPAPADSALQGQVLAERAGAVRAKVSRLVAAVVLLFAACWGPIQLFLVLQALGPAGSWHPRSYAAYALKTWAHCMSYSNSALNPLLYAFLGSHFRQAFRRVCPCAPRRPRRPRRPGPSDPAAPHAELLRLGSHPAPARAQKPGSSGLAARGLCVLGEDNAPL
D(2) dopamine receptor (Homo sapiens), sequence (P14416 whole entry, looked up): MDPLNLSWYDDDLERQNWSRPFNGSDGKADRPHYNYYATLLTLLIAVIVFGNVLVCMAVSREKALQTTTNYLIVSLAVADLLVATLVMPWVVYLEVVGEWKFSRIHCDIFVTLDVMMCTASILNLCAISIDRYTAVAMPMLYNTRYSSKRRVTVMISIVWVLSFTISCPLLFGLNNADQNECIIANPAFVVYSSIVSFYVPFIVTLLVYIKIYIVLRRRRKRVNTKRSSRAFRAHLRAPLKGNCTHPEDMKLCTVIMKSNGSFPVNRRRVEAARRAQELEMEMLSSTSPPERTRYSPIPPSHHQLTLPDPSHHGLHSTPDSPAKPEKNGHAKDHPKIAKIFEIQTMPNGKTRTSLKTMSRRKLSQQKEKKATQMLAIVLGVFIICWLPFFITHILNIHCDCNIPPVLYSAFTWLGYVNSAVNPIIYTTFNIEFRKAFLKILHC

For the molecule `OB(O)O`, the Potency entry in assay [1], in assay [2], in assay [3], in [4], in assay [5] and in assay [6] was “inactive” in each case. In addition, the Potency result in assay [7], in assay [8], in [9], in assay [10], in assay [11] and in assay [12] was “inactive” throughout. Besides, the Potency entry in [13], in assay [14], in [15] and in assay [16] was “inactive” throughout.

As to `OC[C@@H](O)[C@@H](O[C@@H]1O[C@H](CO)[C@H](O)[C@H](O)[C@H]1O)[C@H](O)[C@@H](O)CO`, the Potency result in [1], in [3], in assay [17], in assay [4], in assay [6] and in [18] was “inactive” each time. In addition, the Potency entry in assay [7], in assay [8], in [11], in assay [12], in [13] and in assay [19] was “inactive” in each case. Also, the Potency entry in assay [16] was “inactive”.

As for `Nc1ccc(S(=O)(=O)Nc2nccs2)cc1`, the Potency result in [1], in assay [2], in assay [3], in [17], in assay [4] and in assay [5] was “inactive” throughout. Besides, the Potency entry in assay [6], in assay [18], in [7], in assay [12], in assay [13] and in [14] was “inactive” each time. Also, the Potency result in assay [19] and in [16] was “inactive” each time.

On to `CCCCCC(=O)O`, for which the Potency entry in [1], in assay [3], in assay [17], in assay [4], in assay [5] and in [6] was “inactive” each time. Besides, the Potency result in assay [18], in [7], in [8], in assay [9], in assay [10] and in [11] was “inactive” in each case. Moreover, the Potency entry in assay [12], in assay [13], in [14], in assay [15], in [19] and in assay [16] was “inactive” throughout.

Consider `CC(O)(P(=O)(O)O)P(=O)(O)O`, for which the Potency result in [1], in [2], in [3], in assay [5], in assay [6] and in assay [18] was “inactive” throughout. Moreover, the Potency result in [12], in assay [13], in [14], in assay [15], in assay [19] and in [16] was “inactive” in each case.

`CCCC[P+](CCCC)(CCCC)CCCC`: the Potency result in [1], in [2], in assay [3], in [17], in assay [5] and in [6] was “inactive” throughout. Also, the Potency result in assay [18], in [7], in assay [8], in assay [9], in assay [10] and in [11] was “inactive” each time. Also, the Potency result in [14], in assay [19] and in assay [16] was “inactive” throughout.

For the molecule `CCO[Si](CCCN)(OCC)OCC`, the Potency result in [1], in [2], in [3], in [17], in assay [5] and in assay [6] was “inactive” each time. In addition, the Potency result in [18], in assay [7], in assay [9], in [10], in assay [11] and in [12] was “inactive” in each case. The Potency entry in assay [13], in assay [14], in assay [15], in assay [19] and in assay [16] was “inactive” throughout.

Take `CC1=CC(C)(C)Nc2ccccc21`: the Potency entry in [1], in [2], in [3], in assay [17], in [4] and in assay [5] was “inactive” throughout. For the same molecule, the Potency entry in assay [6], in assay [18], in assay [7], in [8], in [9] and in assay [10] was “inactive” throughout. Also, the Potency entry in assay [11], in [12], in [14], in [15], in assay [19] and in assay [16] was “inactive” throughout.

For the molecule `CC(=O)Nc1ccc(CC(=O)O)cc1`, the Potency result in assay [1], in assay [2], in [3], in assay [17], in [5] and in [6] was “inactive” in each case. Also, the Potency entry in assay [18], in [7], in assay [9], in assay [10], in assay [11] and in assay [12] was “inactive” throughout. Moreover, the Potency entry in assay [13], in [14], in assay [15], in [19] and in assay [16] was “inactive” each time. For the same molecule, in assay [8], the Potency result was “inactive and 410 nM (active)”.

Consider `O=C(OCc1ccccc1)c1ccccc1`, for which the Potency entry in assay [1], in assay [2], in assay [3], in assay [5], in [6] and in assay [18] was “inactive” in each case. Besides, the Potency result in assay [8], in assay [9], in [11], in [12], in assay [13] and in assay [14] was “inactive” each time. For the same molecule, the Potency entry in assay [15], in assay [19] and in assay [16] was “inactive” in each case.

Turning to `O=C(CC(C(=O)OC1CCCCC1)S(=O)(=O)O)OC1CCCCC1` (stereo not drawn), the Potency result in [1], in [2], in assay [3], in assay [4], in assay [5] and in [6] was “inactive” throughout. In addition, the Potency result in [18], in [7], in assay [8], in [9], in [11] and in assay [12] was “inactive” each time. The Potency result in [13], in assay [14], in assay [15], in [19] and in assay [16] was “inactive” each time.
